In ChEMBL document CHEMBL4513141, “CO-ADD screening of NIH (USA) - Clinical Collection” (2021) one finds Inhibition data, which are given here for 38 compounds.

Structures are written as SMILES. Entries with a potency or affinity are not part of this list.

As usually defined, the Inhibition is the relative decrease from the control value, in per cent.

This assay deals with Klebsiella pneumoniae. Conditions: Concentration 20 uM; ASSAY_TEST Inhibition of Bacterial Growth; detection method Absorption (OD600); MEDIA CAMHB; plate type 384well; NBS; CORNING #3640; time 18 hr.
For `C[C@]12C[C@H](O)[C@H]3[C@@H](CCC4=CC(=O)CC[C@@]43C)[C@@H]1CC[C@@H]2C(=O)CO` [CORTICOSTERONE], the Inhibition was determined as 17.2%.

Turning to `C[C@H](CS)C(=O)N1CCC[C@H]1C(=O)O` [CAPTOPRIL], the Inhibition was 9.36%.

On to `NS(=O)(=O)c1cc2c(cc1Cl)NCNS2(=O)=O` [HYDROCHLOROTHIAZIDE], for which the Inhibition came to 14.61%.

Take `CC[C@]1(O)C[C@@H]2CN(CCc3c([nH]c4ccccc34)[C@@](C(=O)OC)(c3cc4c(cc3OC)N(C)[C@H]3[C@@](O)(C(N)=O)[C@H](O)[C@]5(CC)C=CCN6CC[C@]43[C@@H]65)C2)C1.O=S(=O)(O)O` [VINDESINE SULFATE]: the Inhibition came out at 6.96%.

Consider `CCOC(=O)C1(CCCCCCOc2ccc(Cl)cc2)CO1` (stereo not drawn) [rac-ETOMOXIR], for which the Inhibition was found to be 8.69%.

Turning to `CC1(C)S[C@@H]2[C@H](NC(=O)[C@H](N)c3ccc(O)cc3)C(=O)N2[C@H]1C(=O)O` [AMOXICILLIN], the Inhibition was found to be 10.29%.

For `CNCC[C@H](Oc1cccc2ccccc12)c1cccs1.Cl` [DULOXETINE HYDROCHLORIDE], the Inhibition turned out to be 5.49%.

For the compound `CN(C)CCOC(C)(c1ccccc1)c1ccccn1.O=C(O)CCC(=O)O` (stereo not drawn) [DOXYLAMINE SUCCINATE], the Inhibition worked out at 9.97%.

Regarding `Cl.Clc1cccc(Cl)c1NC1=NCCN1` [CLONIDINE HYDROCHLORIDE], the Inhibition is recorded as 4.94%.

Take `COc1cc(N)c(Cl)cc1C(=O)N[C@@H]1CCN(CCCOc2ccc(F)cc2)C[C@@H]1OC.O` [(R,S)-CISAPRIDE MONOHYDRATE]: the Inhibition is 7.83%.

Take `CC1(C)O[C@@H]2C[C@H]3[C@@H]4CCC5=CC(=O)C=C[C@]5(C)[C@@]4(F)[C@@H](O)C[C@]3(C)[C@]2(C(=O)CO)O1` [TRIAMCINOLONE ACETONIDE]: the Inhibition came to 14.59%.

Regarding `CCOC(=O)c1ccc(OC(=O)CCCCCN=C(N)N)cc1.CS(=O)(=O)O`, the Inhibition worked out at 15.95%.

Regarding `C[C@@H]1O[C@@H](OC[C@H]2O[C@@H](Oc3c(-c4ccc(O)c(O)c4)oc4cc(O)cc(O)c4c3=O)[C@H](O)[C@@H](O)[C@@H]2O)[C@H](O)[C@H](O)[C@H]1O` [RUTIN], the Inhibition is recorded as 10.13%.

With `CCS(=O)(=O)CCn1c([N+](=O)[O-])cnc1C` [TINIDAZOLE], the Inhibition was determined as 6.48%.

For the compound `COc1ccccc1OCCNCC(O)COc1cccc2[nH]c3ccccc3c12` (stereo not drawn) [CARVEDILOL], the Inhibition is listed as 14.17%.

`C#C[C@]1(O)CC[C@H]2[C@@H]3CCc4cc(OC)ccc4[C@H]3CC[C@@]21C` [MESTRANOL]: the Inhibition came out at 4.28%.

As for `COc1cc(C[C@@H](CO)[C@H](CO)Cc2ccc(O)c(OC)c2)ccc1O` [(+)-SECOISOLARICIRESINOL], the Inhibition is given as 5.83%.

On to `CCCc1cc(=O)[nH]c(=S)[nH]1` [PROPYLTHIOURACIL], for which the Inhibition is recorded as 16.2%.

With `CN(CCO)CC(O)Cn1cnc2c1c(=O)n(C)c(=O)n2C.O=C(O)c1cccnc1` (stereo not drawn) [XANTHINOL NIACINATE], the Inhibition stood at 12.07%.

In the case of `CN1CCN(CCCN2c3ccccc3Sc3ccc(C(F)(F)F)cc32)CC1.Cl.Cl` [TRIFLUOPERAZINE HYDROCHLORIDE], the Inhibition came to 10.06%.

Consider `CCC(C)(C)C(=O)O[C@H]1C[C@@H](C)C=C2C=C[C@H](C)[C@H](CC[C@@H]3C[C@@H](O)CC(=O)O3)[C@H]21` [SIMVASTATIN], for which the Inhibition is listed as -2.13%.

With `COC(=O)C1=C(C)NC(C)=C(C(=O)O[C@@H]2CCCN(Cc3ccccc3)C2)[C@@H]1c1cccc([N+](=O)[O-])c1.Cl`, the Inhibition is recorded as -2.17%.

Regarding `CN(C)CCC(c1ccc(Cl)cc1)c1ccccn1.O=C(O)/C=C\C(=O)O` (stereo not drawn) [CHLORPHENIRAMINE MALEATE], the Inhibition is listed as 2.46%.

With `Cl.O.O=C1N(c2ccccc2)c2ccccc2C1(Cc1ccncc1)Cc1ccncc1`, the Inhibition stood at 9.02%.

In the case of `CN(Cc1cnc2nc(N)nc(N)c2n1)c1ccc(C(=O)N[C@@H](CCC(=O)O)C(=O)O)cc1.O`, the Inhibition came out at 9.2%.

As to `Cc1sc(N)c(C(=O)c2cccc(C(F)(F)F)c2)c1C`, the Inhibition is on record as 7%.

Turning to `CS(=O)(=O)O.Cc1ccc(NC(=O)c2ccc(CN3CCN(C)CC3)cc2)cc1Nc1nccc(-c2cccnc2)n1` [IMATINIB MESYLATE], the Inhibition amounted to 14.57%.

`NS(=O)(=O)c1cc(C(=O)O)c(NCc2ccco2)cc1Cl` [FUROSEMIDE]: the Inhibition turned out to be 9.57%.

Turning to `Nc1nc(Cl)nc2c1ncn2[C@@H]1O[C@H](CO)[C@@H](O)[C@H]1O`, the Inhibition is recorded as 2.26%.

For `Cl.NC[C@H]1CC[C@H](C(=O)Oc2ccc(CCC(=O)O)cc2)CC1` [CETRAXATE HYDROCHLORIDE], the Inhibition was 11.26%.

Take `C=CCc1ccc(O)c(-c2ccc(O)c(CC=C)c2)c1` [HONOKIOL]: the Inhibition came out at 7.54%.

As for `O=c1c(O[C@@H]2O[C@H](CO)[C@@H](O)[C@H](O)[C@H]2O)c(-c2ccc(O)c(O)c2)oc2cc(O)cc(O)c12` [ISOQUERCETIN], the Inhibition is reported as 10.08%.

For the compound `C=C(CC)C(=O)c1ccc(OCC(=O)O)c(Cl)c1Cl` [ETHACRYNIC ACID], the Inhibition was 8.53%.

With `C[C@]12C=CC(=O)C=C1CC[C@@H]1[C@@H]2[C@@H](O)C[C@@]2(C)[C@H]1CC[C@]2(O)C(=O)CO` [PREDNISOLONE], the Inhibition worked out at 15.03%.

For `O=C(O)c1cc(-c2ccc(F)cc2F)ccc1O` [DIFLUNISAL], the Inhibition came out at 3.43%.

`CC(C)[C@H](N)C(=O)OCCOCn1cnc2c(=O)nc(N)[nH]c21.Cl` [VALACYCLOVIR HYDROCHLORIDE]: the Inhibition turned out to be 6.23%.

As to `CC1(C)S[C@@H]2[C@H](/N=C/N3CCCCCC3)C(=O)N2[C@H]1C(=O)O` [AMDINOCILLIN], the Inhibition was 18.13%.

For `CCC(=O)OCC(=O)[C@@]1(OC(=O)CC)[C@@H](C)C[C@H]2[C@@H]3CCC4=CC(=O)C=C[C@]4(C)[C@@]3(Cl)[C@@H](O)C[C@@]21C` [BECLOMETHASONE DIPROPIONATE], the Inhibition is listed as 7.24%.
